According to ChEMBL document CHEMBL1157539, “Thousands of chemical starting points for antimalarial lead identification” (Nature, 2010):

What was measured:
[1] = tested on: Plasmodium falciparum; experiment: GSK_TCMDC: Inhibition of Plasmodium falciparum 3D7 in whole red blood cells, using parasite LDH activity as an index of growth. Test compounds present at 2uM; type: functional
[2] = tested on: HepG2; experiment: GSK_TCMDC: Percent inhibition of human HepG2 cell line. Test compounds present at 10uM.; type: functional

SMILES | Inhibition [1] [%] | Inhibition [2] [%]
N=C(N)c1nc2ccccc2s1 | 87 | 1
Cc1ccc(-c2cnc3[nH]cc(-c4ccc(C(=O)O)c(C)c4)c3c2)cc1C.O=C(O)C(F)(F)F | 96 | 37
CC(C)Cc1csc(NC(=O)C=Cc2ccco2)c1C(=O)O | 82 | 4
O=C(O)C(F)(F)F.O=C(O)CCc1ccc(-c2c[nH]c3ncc(-c4ccc5ncccc5c4)cc23)cc1 | 88 | 30
CN(C)Cc1cccc(-c2ccc(NC(=O)c3ccc4c(=O)n(Cc5cnn(C)c5)cnc4c3)cc2)c1 | 80 | 12
O=C(O)CCSc1ncnc2[nH]cnc12 | 100 | 7
COc1ccc2c(c1)C(C)(CCCN(C)C)C(=O)N2C.O=C(O)C(=O)O (stereo not drawn) | 93 | 8
CCS(=O)(=O)c1ccc(/C(=N/OC)c2ccc[nH]2)cc1 | 85 | 0
Cc1ccccc1Oc1ccc(Nc2ccnc(Nc3cccc(C(N)=O)c3)n2)cc1C(F)(F)F.Cl | 81 | 9
CN(C)Cc1ccc(CNC2CCN(Cc3ccccc3Cl)CC2)cc1.O=C(O)C(F)(F)F | 82 | 23
O=C(Nc1nccs1)c1sc2ccccc2c1O | 96 | 0
CC(CC1CCCCC1)NCc1ccccc1OCCC(=O)N1CCCC1C(N)=O (stereo not drawn) | 97 | 5
Cc1cc(OCCCN2CCCC2)ccc1NC(=O)COc1ccc(Cl)cc1C(=O)c1cc(C#N)cc(C(F)(F)F)c1 | 85 | 18
Cc1cc2c(cc1C(F)(F)F)N(C(=O)Nc1ccc(C(=O)NCCN3CCCC3)cc1)CC2 | 100 | 10
